Measurements taken from ChEMBL document CHEMBL3433997, “St. Jude Leishmania screening dataset” (2016).

Tests used:
Format in all cases: functional
[1] = molecular target: Solute carrier family 2, facilitated glucose transporter member 1 (Homo sapiens) (UniProt P11166); assay: ST_JUDE_LEISH: Cytotoxicity at 2uM final concentration against transgenic Leishmania Mexicana promastigotes LmGLUT1 that are glucose transport deficient and complemented with the human glucose transporter GLUT1. Activity is measured by DNA content using SYBR green in vitro
[2] = molecular target: Hexose transporter 1 (Plasmodium falciparum) (UniProt O97467); assay: ST_JUDE_LEISH: Cytotoxicity at 2uM final concentration against transgenic Leishmania Mexicana promastigotes LmPfHT that are glucose transport deficient and complemented with the Plasmodium falciparum hexose transporter. Activity is measured by DNA content using SYBR green in vitro
[3] = molecular target: Glucose transporter (Leishmania mexicana) (UniProt O61059); assay: ST_JUDE_LEISH: Cytotoxicity at 2uM final concentration against transgenic Leishmania Mexicana promastigotes LmGT2 that are glucose transport deficient and complemented with the L. Mexicana glucose transporter 2. Activity is measured by DNA content using SYBR green in vitro

Chain of Solute carrier family 2, facilitated glucose transporter member 1 (Homo sapiens) (P11166 whole entry): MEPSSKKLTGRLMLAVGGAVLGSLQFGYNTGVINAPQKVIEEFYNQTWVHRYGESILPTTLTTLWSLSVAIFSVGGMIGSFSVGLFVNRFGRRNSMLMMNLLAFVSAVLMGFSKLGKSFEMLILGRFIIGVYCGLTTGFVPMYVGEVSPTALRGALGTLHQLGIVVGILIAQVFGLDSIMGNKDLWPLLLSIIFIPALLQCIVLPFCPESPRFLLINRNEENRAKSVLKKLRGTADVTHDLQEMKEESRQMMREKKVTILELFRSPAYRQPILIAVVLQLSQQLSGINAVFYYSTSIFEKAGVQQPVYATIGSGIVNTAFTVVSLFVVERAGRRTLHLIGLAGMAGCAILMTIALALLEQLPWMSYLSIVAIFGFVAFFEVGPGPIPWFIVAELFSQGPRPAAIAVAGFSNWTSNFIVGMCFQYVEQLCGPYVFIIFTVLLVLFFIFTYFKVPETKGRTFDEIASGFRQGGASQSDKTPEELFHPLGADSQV

Row | Compound | inhibition [1] | inhibition [2] | inhibition [3]
1 | Fc1ccc(C(OCC2CCCN(Cc3cccc4cccnc34)C2)c2ccc(F)cc2)cc1 (stereo not drawn) | 2.49% | 0.62% | -2.6%
2 | Cc1ccc(S(=O)(=O)N(CCCNCc2cccc(O)c2)c2ccccc2)cc1 | 9.85% | 6.1% | 7.86%
3 | CCN(CC)CCNc1ccnc2[nH]c3ccc(C)cc3c12 | 0.06% | 0.18% | 0.34%
4 | Cc1ccc(/C=C/C(=O)N2CCC(CCN3CCC(c4c[nH]c5ccccc45)CC3)CC2)cc1C | 1.87% | 1.19% | 6.17%
5 | O=S(=O)(Nc1ccc(-c2ccc(CN3CCCC3)cc2)cc1)c1cccc2cccnc12 | 78% | 85.2% | 71.7%
6 | NCc1ccc(CNCc2cccc(-c3ccc(-c4nc5cc(C(F)(F)F)ccc5[nH]4)cc3)c2)cc1 | 2.92% | 1.34% | 0.8%
7 | Cc1cc2nc(-c3ccc(C(=O)NCc4cccc(F)c4)cc3)[nH]c2cc1C | -0.23% | 0.73% | -1.73%
8 | COc1ccc(Cn2cncc2CN(CCC(C)C)C(=O)c2ccc(Cl)nc2Cl)cc1 | 2.52% | 2.14% | 2.49%
9 | COc1ccc2nccc([C@@H](O)CN3CCC(NCc4cc5ccccc5nn4)CC3)c2c1 | 6.88% | 7.17% | 7.16%
10 | Cc1cc(-c2ccc(CNCc3ccc(F)cc3)cc2)ccc1S(=O)(=O)NCCN1CCCC1 | 66.4% | 41.4% | -2.93%
11 | COc1ccc(NC(=O)Nc2cccc(-c3cccc(-c4nc5cccc(C)c5[nH]4)c3)c2)cc1 | -1.25% | -0.57% | -1.79%
12 | Cc1ccc(NC(=O)Nc2ccccc2)cc1-c1ccc(C(=O)Nc2ccncc2)cc1 | 9.17% | 7.89% | 9%
13 | O=C(Nc1ccc(-c2cccc(-c3nc4ccccc4[nH]3)c2)cc1)Nc1ccc(Cl)c(Cl)c1 | -0.46% | 0.83% | 0.9%
14 | O=C(NCCCCN1CCN(c2cccc3c2OCCO3)CC1)c1ccc(NC(=O)c2cc(Cl)cc(Cl)c2)cc1 | 2.62% | 2.75% | 3.56%
15 | O=C(/C=C/c1ccccc1Cl)Nc1ccc(Br)c(OCCN2CCN(CCN3CCCC3)CC2)c1 | 4.13% | 3.71% | 4.6%
16 | Cc1cc(N2CCCN(C)CC2)nc(Nc2ccc(Cl)cc2)n1 | 1.53% | 1.73% | 2.54%
17 | Oc1c(C(Nc2ccccn2)c2ccc(Cl)cc2Cl)ccc2cccnc12 (stereo not drawn) | 3.22% | 5.81% | 0.74%
18 | COc1ccc(CCN2CCC(Nc3nc4ccccc4n3CCc3ccc(OC)cc3)CC2)cc1 | 4.38% | -1.39% | 12.5%
19 | CCNC(=O)N1CCc2ccc(Oc3nc(NCc4ccccc4OC)ncc3C)cc2CC1 | 5.14% | 6.01% | 2.64%
20 | O=C(NC1CCN(Cc2cccc(C(F)(F)F)c2)CC1)c1ccc(-c2cccc(C(F)(F)F)c2)s1 | 6.34% | 3.03% | 6.14%
21 | O=C(Nc1ccc(OC2CCN(Cc3ccc(F)cc3)CC2)c(Cl)c1)c1ccc(F)cc1 | 2.58% | 3.52% | 7.21%
22 | COc1ccc2nccc(N/N=C/c3ccc([N+](=O)[O-])cc3)c2c1 | -1.64% | -1.77% | 3.94%
23 | O=C(NC(=S)Nc1cc(C(F)(F)F)cc(C(F)(F)F)c1)c1ccc(Cl)cc1 | 0.72% | -0.34% | -0.06%
24 | COc1cc(NC(=O)/C=C/c2ccccc2Cl)cc(OCCN2CCC(O)(c3ccccc3)CC2)c1 | 6.07% | 3.45% | 4.61%

Row | Compound | inhibition [1] | inhibition [2] | inhibition [3]
25 | NC1=NC(c2ccccc2)(c2ccccc2)C(=O)N1CC1CCC1 | 0.06% | 2.21% | 0.31%
26 | Fc1cc(Cl)ccc1Nc1ccnc2cc(-c3ccc(CN4CCOCC4)o3)ccc12 | 20.6% | 52.9% | 43.6%
27 | CC(=O)Nc1ccc(C(=O)Nc2cccc(-c3ccc(-c4nc5ccccc5[nH]4)s3)c2)cn1 | 4.38% | 1.07% | 5.88%
28 | COc1cc(C(=O)N2N=C(c3c(-c4ccccc4)c4cc(Br)ccc4[nH]c3=O)CC2c2cccc([N+](=O)[O-])c2)cc(OC)c1OC (stereo not drawn) | 3.48% | 3.48% | 3.79%
29 | N=C(N)Nc1nc(-c2cccc(NC(=O)NCC(c3ccccc3)c3ccccc3)c2)cs1 | 0.2% | 2.14% | 0.5%
30 | COc1cccc(C(=O)Nc2ccc(-c3nc4ccccc4[nH]3)cc2)c1 | 3.48% | 1.76% | 0.31%
31 | O=C(NC(c1ccccc1)c1ccc2cccnc2c1O)c1ccccc1 (stereo not drawn) | 4.04% | 6.18% | 4.35%
32 | Cc1cc(N[C@@H](CC(C)C)C(=O)NCCCOC(C)C)nc(NCCc2ccc(F)cc2)n1 | 2.71% | 1.92% | 0.62%
33 | CN1CCN(c2ccnc3ccc(NC(=O)Nc4ccc(Cl)cc4)cc23)CC1 | -1.11% | -0.83% | -1.7%
34 | Cc1cnc(NCC2CCCCC2)nc1N[C@@H](CO)C(=O)Nc1ccccc1 | 1.68% | 2.03% | -0.71%
35 | CC1CC(C)CN(CCCNc2ccc(C(=O)Nc3ccc(C(F)(F)F)cc3)cc2[N+](=O)[O-])C1 (stereo not drawn) | 3.92% | 0.64% | 1.47%
36 | O=S(=O)(Nc1cccc(CCN2CCCCC2CCN2CCCC2)c1)c1ccc(-c2ccccc2)cc1 (stereo not drawn) | 2.86% | -0.3% | -2.73%
37 | Cc1cccc2nc(-c3ccc(-c4cccc(CNCc5ccccc5)c4)s3)[nH]c12 | -1.26% | -0.6% | -0.69%
38 | O=C(Nc1ccc(-c2ccc(-c3nc4cc(C(F)(F)F)ccc4[nH]3)cc2)cc1)Nc1ccc(F)c(F)c1F | -0.4% | -0.22% | -1.44%
39 | CCc1ccc(CN2CCC(CNC(=O)c3cc(-c4ccccc4Cl)cs3)C2)cc1 (stereo not drawn) | 7.86% | 8.8% | 10.8%
40 | O=S(=O)(c1cccc(Cl)c1F)N(CCC(O)(C(F)(F)F)C(F)(F)F)Cc1cccc(O)c1 | 5.8% | -1.78% | -0.05%
41 | CC(C)CN1CCCN(Cc2cccc(NC(=O)c3cc4ccccc4s3)c2)CC1 | -0.04% | -0.28% | -5.16%
42 | CS(=O)(=O)CCNc1nccc(N2CCc3ncnc(Nc4ccc(OCc5cccc(F)c5)c(Cl)c4)c3C2)n1 | -1.94% | -1.97% | -1.99%
43 | CCNCc1ccc(-c2cc3ncnc(Nc4ccc(OCc5cccc(F)c5)c(Cl)c4)c3s2)[nH]1 | -0.88% | -3.14% | 3.41%
44 | O=C(NOCCCCOc1ccc(Cl)c(Cl)c1)c1ccccc1 | -2.66% | -2.61% | -1.29%
45 | N#Cc1ccc(-c2cnc3ccc(NCc4ccc(S(N)(=O)=O)cc4)nn23)cc1 | 2.42% | 1.16% | 0.38%
46 | NCc1ccc(-c2cccc(CNC3CCN(Cc4ccccc4)CC3)c2)cc1 | 5.2% | 5.95% | 3.72%
47 | Cc1cc(OCC2CCCN(c3ncc(C(=O)NC4CC4)cc3Cl)C2)ccc1F (stereo not drawn) | 0.51% | 1.78% | 0.81%
48 | Cc1c(-c2cccc(NC(=O)C(C)(C)Oc3ccc(Cl)cc3)c2)nc2ncccn12 | -0.94% | -1.86% | -3.03%

Row | Compound | inhibition [1] | inhibition [2] | inhibition [3]
49 | CC(C)[C@H](NC(=O)c1ccc(O)c(-c2cccc(C(F)(F)F)c2)c1)C(=O)NC1CCCc2ccccc21 (stereo partly drawn) | 3.9% | 2.89% | 0.81%
50 | COc1ccc(-c2ccc(NC(=O)c3cccc(Cl)c3)cc2)cc1CN1CCN(C)CC1 | 6.52% | 4.97% | 3.15%
51 | Cc1cc(C2CCN(CCCCNC(=O)c3ccc(-c4ccc(C(F)(F)F)cc4)cc3)CC2)c(C)cc1OCC#N | -0.43% | 1.3% | -0.09%
52 | COc1cc2nc(NCCn3ccnc3C)nc(NCCc3ccccc3)c2cc1OC | 1.91% | 1.02% | 2.18%
53 | CCOc1cc(C)ccc1N1CCN(CCN2CCC(NC(=O)c3ccc(-c4ccc(C#N)cc4)cc3)CC2)CC1 | 1.65% | 1.91% | 2.27%
54 | Cc1cccc2nc(-c3ccc(-c4cccc(NC(=O)CCc5c[nH]cn5)c4)cc3)[nH]c12 | 0.1% | 1.46% | 2.35%
55 | CCN(CC)CCN(Cc1ccc(-c2ccc(C(F)(F)F)cc2)cc1)C(=O)Cn1c(CCc2ccccc2F)nc(=O)c2ccccc21 | 3.8% | 3.39% | 2.3%
56 | FC(F)(F)COc1ccc(CCNCCCCNCCc2ccc(OCC(F)(F)F)c3ccccc23)c2ccccc12 | -0.09% | 12.3% | 1.09%
57 | Cc1[nH]c(C)c(-c2ccc(Br)cc2)c(=O)c1Cl | 4.57% | 3.47% | 3.22%
58 | COc1ccc(-c2ccc3c(-c4ccc(F)cc4)cnc(N)c3c2)cn1 | -1.25% | -1.33% | -0.22%
59 | CC(C)CNCc1ccc(-c2ccc(CN(C(=O)NCCc3ccccc3)C3CCN(Cc4ccccc4)CC3)cc2)cc1 | 71.6% | 53.7% | 47.2%
60 | CO/C(=C\C=C\c1cc2cc(Cl)c(Cl)cc2[nH]1)C(=O)NC1CC2CCCC(C1)N2C (stereo not drawn) | 1.7% | 0.66% | 5.12%
61 | CCC1CN2CCc3c([nH]c4ccccc34)[C@@H]2C[C@@H]1CC1NCCc2cc(OC)c(OC)cc21 (stereo partly drawn) | -0.82% | -1.25% | -1.42%
62 | COc1ccc2nccc(N3CCCN(CCNCc4ccc5c(n4)NC(=O)CS5)CC3)c2n1 | -4.21% | -0.98% | 3.94%
63 | O=C(Nc1ccc(Cl)c(C(F)(F)F)c1)c1ccc(Cl)c([N+](=O)[O-])c1 | 6.41% | 3.41% | 0.08%
64 | O=C(/C=C/c1ccc(Cl)cc1)NCCCCCN1CCC(C(=O)Nc2ccc(Cl)cc2)CC1 | -0.92% | 0.51% | 2.24%
65 | O=C(c1ccc(-c2ccccn2)s1)N1CCc2cc3nccc(N4CCN5CCC[C@H]5C4)c3cc21 | 8.55% | 8.34% | 8.66%
66 | Cc1cc(N(C)CCN(C)C)nc(Nc2ccc(Br)cc2)n1 | -0.17% | 3.61% | 2.53%
67 | COc1ccc2nccc([C@@H](O)CN3CCC(NCc4cc5ccccc5cn4)CC3)c2n1 | 12.2% | 17.3% | 7.09%
68 | O=C(/C=C/c1ccc(Cl)c(Cl)c1)N1CCC(NCc2c[nH]c3ccccc23)CC1 | 1.33% | 1.05% | 1.05%
69 | CCS(=O)(=O)N1CCN(c2nc(-c3ccccc3)nc(COC)c2Cc2ccccc2F)CC1 | 3.58% | 2.32% | 4.99%
70 | O=C(Nc1ccc(OC(F)(F)F)cc1)Nc1ccc([N+](=O)[O-])cc1 | 1.82% | 2.15% | 1.9%
71 | CN(C)CCNC(=O)c1ccc(-c2cnc3ccc(NCc4ccc(Cl)c(Cl)c4)nn23)cc1 | -1.43% | -1.29% | 11.1%
